About 13,000 (27%) of roughly 48,000 compounds showed an effect of 50% or more. This is one part of the list.
Tested on: Wolbachia pipientis
Test: Anti-Wolbachia Cell-Based Screen
Format: functional
Parameters: scale not given: in the data most compounds retested in dose-response had high values
Settings: 5 µM

SMILES | Percent Effect [%]
CCc1ncc(C(=O)N(CCOC)Cc2ccccc2F)cn1 | -19.66
Cc1ccc(CN2CCOC3(CCN(CC4CCOC4)CC3)C2)cc1.O=C(O)C(F)(F)F.O=C(O)C(F)(F)F (stereo not drawn) | 104.9
CN(C)C(=O)CO[C@H]1CN(Cc2cccc(C#N)c2)[C@@H]2COC[C@H]12.O=C(O)C(F)(F)F | -2.281
CN(C)C(=O)CN1C[C@H]2CCN(C(=O)C3CCCO3)CC[C@H]2S1(=O)=O (stereo partly drawn) | -8.272
Cc1ccc(-c2cc(CNc3ncnc4c3CCNCC4)no2)cc1 | 96.68
Cc1cc2cccc(C(=O)N3CC[C@@H](N)[C@H](O)C3)c2o1 | -9.123
O=C(CNc1ccc(OC2CCOC2)cc1)NCc1ccc(F)cc1 (stereo not drawn) | 77.11
C[S+]([O-])c1nncn1CC(=O)c1ccc2c(c1)CCO2 (stereo not drawn) | -1.094
CC1CCN(CCNC(=O)C2CCN(C(=O)NC(C)C)CC2)CC1 | 10.9
CN1[C@H]2CC[C@@H]1CN(C(=O)c1sccc1S(N)(=O)=O)CC2 | -9.156
O=C(NCCC(=O)N1CCCC1)c1nn(-c2ccccc2F)cc1O | -1.899
CN(C)Cc1cnc2n1CCN(Cc1ccsc1)CC2.O=C(O)C(F)(F)F.O=C(O)C(F)(F)F | -11.04
CCn1c(C2CCCN(Cc3ccc(F)cc3Cl)C2)nn(C)c1=O (stereo not drawn) | -0.1084
COCCC(=O)NCc1cccnc1-n1cnc2ccccc21 | -10.59
CC(C)(CNC(=O)NCCOc1cccc(F)c1)C(N)=O | -10.47
O=C(CCCc1ccccc1)N1CCC(Nc2cccnn2)CC1 | 109.6
O=C(COc1ccccc1)NCC1CCN(Cc2ccsc2)CC1 | 115.8
CN(Cc1ccco1)C1COC2(CCN(Cc3nccs3)CC2)C1.O=C(O)C(F)(F)F.O=C(O)C(F)(F)F (stereo not drawn) | 98.22
NC(=O)c1nnn(-c2ccc(Br)cc2)n1 | 2.849
COc1ccc(-n2c(CCC(=O)O)nc3ccccc32)cc1CO | -17.89
Cc1nnc2sc(-c3cc(C(C)C)n[nH]3)nn12 | -19.82
CCS(=O)(=O)N1CCc2onc(COc3ccccn3)c2C1.O=C(O)C(F)(F)F | -3.121
Cc1ccnc(C2CN(Cc3ccc(-c4ccccc4C(=O)O)o3)C2)n1 | 103.2
Cc1c(-c2nnc(SCC(=O)O)n2C(C)c2ccccc2)cnn1C (stereo not drawn) | 8.856
O=C1CO[C@H](c2ccc(NS(=O)(=O)Cc3ccccc3)cc2)[C@@H](CO)N1 | -3.508

SMILES | Percent Effect [%]
O=C(O)C(F)(F)F.O=C(c1ncccn1)N1CC[C@H]2OCC[C@@]2(COc2ccccn2)C1 | -10.25
COc1ccccc1C(C)(C)NCc1ccc(C)o1 | 6.664
COc1cccc(CC(=O)N2CCN(C)c3ncccc3C2)c1.O=C(O)C(F)(F)F | -8.872
CN(CCO)Cc1nnc(C2CCN(C(=O)c3cc[nH]c3)CC2)n1C | -143.4
CS(=O)(=O)CCN1CCSCC1c1ccc(Cl)cc1 (stereo not drawn) | -3.973
COCCNC(=O)c1ccc2c(=O)n3c(nc2c1)CCN(C)CC3 | 94.74
COc1ccc(C)cc1NC(=O)CNc1ccn(CC(N)=O)n1 | -13.27
O[C@H]1[C@H](n2cc(-c3ccccn3)nn2)c2ccccc2C12CCNCC2 | -37
N#Cc1ccccc1N1CCCN(C(=O)CCn2cccn2)CC1 | -8.555
CS(=O)(=O)CCC(=O)N1C[C@@H]2CC[C@H](C1)N(Cc1ccccc1)C2=O | 8.046
CCN(CC)C(=O)[C@@H]1C[C@H](N)CN1c1noc(-c2ccccc2)n1 | 2.719
COCC1CN(C(=O)c2cccn2C)Cc2ncnn2C1 (stereo not drawn) | -3.009
Cc1ccc(N2CCN(C(=O)COc3ccccc3)CC2)nn1 | -10.88
CNC(=O)N1CCC2(CC1)c1ncc(-c3cccc(F)c3)n1CCN2C.O=C(O)C(F)(F)F | 101.8
CC(C)c1ncc(CN2CCCC2c2[nH]ncc2C(=O)N(C)C)cn1 (stereo not drawn) | 138.1
CCc1cc(N2CCN(c3cnccn3)CC2)n2nc(C)c(C)c2n1 | 6.49
CCn1nc2c(cc1=O)CN(CC(=O)Nc1nccs1)CC2 | -22.28
COc1ccccc1CC1CCCN(C(=O)c2nccnc2N)C1 (stereo not drawn) | 7.342
CCc1nc(CN2CCCC(NCc3nc(C)c(C)o3)C2)no1 (stereo not drawn) | 135.7
CC(C)Oc1cccc(C(=O)C2CCCN(S(=O)(=O)C(C)C)C2)c1 (stereo not drawn) | 1.86
NC(=O)CN(C(=O)c1c[nH]c2ncccc12)C1CCCC1 | -3.753
CCOCCCNCc1cc(O)c2cc(C)ccc2n1 | -26.14
CC(C)c1nccn1C1CCCN(C(=O)c2cccc3[nH]ncc23)C1 (stereo not drawn) | -3.235
CCn1cc(S(=O)(=O)NC2CCCN(CCCc3ccccc3)C2)cn1 (stereo not drawn) | -6.071
COc1ccc(NC(=O)N2CCC(c3nnc[nH]3)CC2)cc1C | -18.03

SMILES | Percent Effect [%]
CCSc1cc(C(=O)N(CC(F)F)C(C)C)ccn1 | -6.776
CC(=O)N1C[C@H]2CN(CC3CC3)C(=O)[C@H]2C1 | -8.606
CS(=O)(=O)NCC(=O)N[C@H]1CN(CC2CC2)C[C@@H]1c1ccccc1 | 5.176
Cn1cccc1C(=O)N1CC[C@H]2[C@@H]1CCC(=O)N2c1ccccc1 | -9.424
NC(=O)C1Cn2ccnc2C2(CCN(C(=O)NC3CCCC3)CC2)O1.O=C(O)C(F)(F)F (stereo not drawn) | 99.21
CC(C)c1nc(CN2CCOC(CNc3cccnn3)C2)cs1 (stereo not drawn) | 87.62
CCN(c1ccc(C(=O)N2CCCCC2)cc1)S(=O)(=O)CC | 114.5
Cc1cccc(CS(=O)(=O)Cc2ccn(C)c(=O)c2)c1 | -8.677
CCC1CCCCN1C(=O)c1ccnc(N(C)C)c1 (stereo not drawn) | 113.6
Cc1cc2ccncc2n1CC1(O)CCN(C(=O)c2ccccn2)CC1 | 79.68
CC(C)Cc1noc(CN2CCN(C(=O)c3cccs3)CC2)n1 | -25.07
Cc1noc(C)c1CN(C)C(=O)C1(N)CCCCC1 | -29.06
CN(C)[C@H]1C[C@@H](Cc2cc(-c3ccc(F)cc3)on2)C1(C)C | -8.527
O=S(=O)(c1ccccc1)N1C(CN2CCOCC2)[C@]2(O)CC[C@H]1CC2 (stereo partly drawn) | 83.09
CCNc1ncc(C(=O)NCCc2csc(-c3ncccn3)n2)cn1 | -22.07
Cc1nc(NC(=O)NC2CC(=O)N(C)C2)nn1C (stereo not drawn) | 3.668
O=C(NC1CC1)NC(c1ccc(F)cc1)C1CC1 (stereo not drawn) | -8.198
COC(=O)c1cccn1C1CCN(C(=O)c2ccc(C)[nH]c2=O)CC1 | 102.8
Cc1ncc2c(n1)CN(CC(=O)Nc1cccnc1)CC2 | 115.5
CCOC[C@@H]1CCC[C@]12CN(S(=O)(=O)c1cn(C)cn1)CCO2 | 118.4
O=C(Cn1c(=O)nc2n1C(=O)N(c1ccccc1)C2)Nc1ccccc1 | 2.08
CCOCCOC(C)C(=O)Nc1ccc2c(ccn2CC)c1 (stereo not drawn) | -1.618
Cn1c(C2CC2)nc2cc(NC(=O)C3CCOC3)ccc21 (stereo not drawn) | -8.416
COC(=O)c1ccc(N2CCN(C(=O)CCCc3cn[nH]c3)CC2)cc1 | -14.7
CC(=O)c1ccc(N2CCC(CO)(CCOc3ccccc3)CC2)nc1 | -10.96

SMILES | Percent Effect [%]
Cc1cc(-c2cnc(NC3CCCCC3)nc2-c2ccco2)on1 | 96.71
Cc1nn(C)cc1-c1ccnc(N2CCN(c3ccccc3)C(=O)C2)n1 | -10.97
COCC1CC2(CCN(C(N)=O)CC2)CN1Cc1csc(C)n1.O=C(O)C(F)(F)F (stereo not drawn) | -7.067
CNc1ccc(CC2CCCN(C(=O)c3cccc(C)n3)C2)nn1 (stereo not drawn) | 125.2
Cc1nn(C)c2ncc(NC(=O)N(C)Cc3cnn(C)c3)cc12 | 3.959
O=C(C1CCOC1)N1Cc2ccccc2OC2(CCOCC2)C1 (stereo not drawn) | 110.4
CCOC(=O)C1CC2(CCOCC2)N2CCC(=O)N12 (stereo not drawn) | 102.8
c1cncc(-c2noc(CCNc3ncnc4c3CCNCC4)n2)c1 | -0.2436
COc1ccc(OC)c(CNCc2c(C)nc3sc(C)cn23)c1 | 17.49
CC(O)c1cn(CC2CCN(C(=O)CN3CCCC3=O)CC2)nn1 (stereo not drawn) | -6.496
CCOCc1ncn2c1CN(S(=O)(=O)c1ccc(C)cc1)CC2 | 1.086
Cc1cc(N)nc(SC2CCN(c3ccccc3)C2=O)n1 (stereo not drawn) | -22.79
CS(=O)(=O)NC(=O)c1cnc2c(cnn2C2CCCC2)c1 | -4.215
COCCCNS(=O)(=O)c1ccc(N2CCCCS2(=O)=O)cc1 | 124.1
CC(C)Oc1ccc(C(=O)N2CCCC2c2cnn(C)c2)cn1 (stereo not drawn) | 97.67
O=C1CCCCN1Cc1cccc(NC(=O)N2CCSCC2)c1 | 7.58
CNC(=O)[C@@]12CCO[C@@H]1CCN(S(=O)(=O)c1ccccc1F)C2 | -14.92
Cc1oc(-c2cccc(F)c2)nc1CN1CCOCS1(=O)=O | -0.8413
O=S(=O)(Cc1ccccc1F)NCCCN1CCCCC1 | -1.108
C=C(C)COc1cccc(CNCCc2c[nH]cn2)c1 | -1.571
CN(Cc1ccsc1)Cc1nc(-c2cnccn2)no1 | -7.726
O=C(N[C@@H]1CN(Cc2ccc(F)cc2)C[C@H]1O)c1cscn1 | 113.4
COc1ccc(CN(C)Cc2cccc(C#N)c2)c(OC)c1 | 0.7087

— ChEMBL document CHEMBL3988442, “University of Dundee, Small-Polar-MMV Screening Library” (2021)
